The values below come from PubChem BioAssay (Tox21).

“And” between values parts separate entries of the source, which are not always exact repeats. Equal entries are not always repeated. Inconclusive results are not listed. More than one record can exist for a structure, and the calls need not agree. The source made the active and inactive calls. Unless noted, calls come from the whole dose curve.

Experiment [1] is described as follows: Nuclear factor erythroid 2-related factor 2/antioxidant responsive element (Nrf2/ARE) small molecule agonists: qHTS cell viability counter screen in human keratinocytes (AID 1919968; active = well fitted curve in the direction sought with a large enough effect in the repeat runs; an effect the other way counts as inactive or inconclusive; note: nearly all actives have a fitted effect of over 55% in size; note: potency is the fitted concentration of half-maximal effect). In outline: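 Viability counter-screen: KeratinoSens reporter cells, DMSO-delivered compounds, 23 h at 37 C, CellTiter-Fluor fluorescence.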
Experiment [2] is described as follows: Nuclear factor erythroid 2-related factor 2/antioxidant responsive element (Nrf2/ARE) small molecule agonists: luciferase reporter gene qHTS assay in human keratinocytes (AID 1919969). Note: nearly all actives have a fitted effect of over 35% in size. Note: potency is the fitted concentration of half-maximal effect. For orientation: A reporter such as luciferase makes a cellular process visible.
Experiment [3] has as its target Gonadotropin-releasing hormone receptor (Homo sapiens) (UniProt P30968). As to the kind of experiment: Human gonadotropin-releasing hormone receptor (GnRHR) small molecule agonists, calcium flux assay in GnRHR-HEK293 cells (AID 1920063). Note: nearly all actives have a fitted effect of over 35% in size. In outline: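 Tox21-format agonist screen using human GnRHR-expressing HEK293 cells and a fluorescent calcium dye; kinetic 3-min fluorescence reading after compound addition, 15-point concentration series run in triplicate.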
(In general: Calcium assays in cells follow changes in intracellular calcium, usually with a dye or a luminescent sensor.)

Experiment [4] deals with KiSS-1 receptor (Homo sapiens) (UniProt Q969F8). Nature of the experiment: Human kisspeptin (KISS1R) small molecule agonists, calcium flux assay in KISS1R-HEK293 cells (AID 1920064; active = well fitted curve in the direction sought with a large enough effect in the repeat runs; an effect the other way counts as inactive or inconclusive). The method, boiled down: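 Intracellular calcium mobilization in KISS1R-HEK293 cells was recorded by fluorescence (Ex/Em 480/540) for 3 min following compound addition to cells pre-loaded 1 h with calcium dye.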
KiSS-1 receptor (Homo sapiens), sequence (Q969F8 whole entry, looked up): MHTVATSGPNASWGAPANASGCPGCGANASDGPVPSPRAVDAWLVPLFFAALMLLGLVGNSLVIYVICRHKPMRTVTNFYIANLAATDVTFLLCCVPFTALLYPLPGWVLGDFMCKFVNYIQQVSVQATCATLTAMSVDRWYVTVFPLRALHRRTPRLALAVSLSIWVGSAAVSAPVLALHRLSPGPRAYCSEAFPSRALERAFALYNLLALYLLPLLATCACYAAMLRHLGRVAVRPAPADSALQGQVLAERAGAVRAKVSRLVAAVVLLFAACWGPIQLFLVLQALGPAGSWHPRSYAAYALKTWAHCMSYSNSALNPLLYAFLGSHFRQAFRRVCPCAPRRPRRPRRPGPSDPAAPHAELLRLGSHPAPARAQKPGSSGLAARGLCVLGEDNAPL

Experiment [5] can be described thus: G protein-coupled receptor (GPCR) small molecule agonists, calcium flux assay: HEK293 wild type cell line counter screen (AID 1920065). The method, boiled down:
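In this agonist-mode screen, ATP is the positive control and DMSO the vehicle. Cells grow 18 h before a 1 h dye incubation at 37 C; signal is taken at Ex/Em 480/540 over 3 min.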

Experiment [6] can be described thus: p53 small molecule agonists, cell-based qHTS assay with human liver microsomes (AID 1963577).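 Note: p53 response element beta-lactamase reporter cells with liver microsomes plus NADPH.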 The method, boiled down: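 With metabolic activation: human liver microsomes (0.5 mg/mL final) plus NADPH (0.5 mg/mL final) added alongside compounds to p53RE-bla cells; 16 h 37 C exposure; beta-lactamase read by LiveBLAzer fluorescence.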
In general terms: Quantitative high-throughput screening tests each substance at several concentrations.

Experiment [7] in a line: p53 small molecule agonists, cell-based qHTS assay with rat liver microsomes (AID 1963578). In outline:
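Metabolic activation by rat liver microsomes and NADPH, each 0.5 mg/mL final, added right after compounds to p53RE-bla reporter cells (4,000/well, plated 5 h earlier). 16 h at 37 C, then LiveBLAzer substrate for 2 h at room temperature in the dark; fluorescence read-out.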

Experiment [8] in a line: p53 small molecule agonists, cell-based qHTS assay with human liver microsomes: qHTS cell viability counter screen (AID 1963579). Note: nearly all actives have a fitted effect of over 45% in size. The method, boiled down:
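Metabolic activation used human liver microsomes and NADPH, both 0.5 mg/mL final, over 16 hours at 37 C on p53RE-bla cells (4,000/well). Cytotoxicity measured by CellTiter-Glo luminescence, 30 min at room temperature.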

Experiment [9] is described as follows: p53 small molecule agonists, cell-based qHTS assay with rat liver microsomes: qHTS cell viability counter screen (AID 1963580). Note: nearly all actives have a fitted effect of over 45% in size. Note: potency is the fitted concentration of half-maximal effect. The method, boiled down: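 p53RE-bla HCT-116 cells (4,000/well) rested 5 h at 37 C, then given Tox21 compounds in DMSO with rat liver microsomes (0.5 mg/mL final) plus NADPH (0.5 mg/mL final) for 16 h at 37 C. Viability read by CellTiter-Glo luminescence after 30 min at room temperature.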

Experiment [10] is described as follows: p53 small molecule agonists, cell-based qHTS assay: qHTS cell viability counter screen (AID 1963581). Note: nearly all actives have a fitted effect of over 45% in size. The method, boiled down:
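Compounds are pinned onto HCT-116 p53RE-bla cells and left 16 h at 37 C. Following the reporter FRET read, ATP is quantified by CellTiter-Glo luminescence after 30 min at room temperature.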

Experiment [11] in a line: p53 small molecule agonists, cell-based qHTS assay (AID 1963582; active = well fitted activation curve with a large enough effect in the signal ratio in the repeat runs, not every such curve was filed as active; the % refers to the signal ratio). The method, boiled down: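 Agonist activity was scored from beta-lactamase FRET fluorescence in p53RE-bla cells treated 16 h at 37 C with compounds in DMSO, substrate incubation being 2 h at room temperature.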
Experiment [12] deals with 5-hydroxytryptamine receptor 2A (Homo sapiens) (UniProt P28223). As to the kind of experiment: 5-hydroxytryptamine receptor 2A (HTR2A) small molecule antagonists, cell-based qHTS assay (AID 1963586). Note: nearly all actives have a fitted effect of over 45% in size. In outline: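 Antagonist-mode intracellular calcium assay: DOI (4 nM) added after 5 min compound pre-incubation at room temperature to dye-loaded HTR2A-CHO cells. Fluorescence followed for 3 min, sampled every second.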
5-hydroxytryptamine receptor 2A (Homo sapiens), sequence (P28223 whole entry, looked up): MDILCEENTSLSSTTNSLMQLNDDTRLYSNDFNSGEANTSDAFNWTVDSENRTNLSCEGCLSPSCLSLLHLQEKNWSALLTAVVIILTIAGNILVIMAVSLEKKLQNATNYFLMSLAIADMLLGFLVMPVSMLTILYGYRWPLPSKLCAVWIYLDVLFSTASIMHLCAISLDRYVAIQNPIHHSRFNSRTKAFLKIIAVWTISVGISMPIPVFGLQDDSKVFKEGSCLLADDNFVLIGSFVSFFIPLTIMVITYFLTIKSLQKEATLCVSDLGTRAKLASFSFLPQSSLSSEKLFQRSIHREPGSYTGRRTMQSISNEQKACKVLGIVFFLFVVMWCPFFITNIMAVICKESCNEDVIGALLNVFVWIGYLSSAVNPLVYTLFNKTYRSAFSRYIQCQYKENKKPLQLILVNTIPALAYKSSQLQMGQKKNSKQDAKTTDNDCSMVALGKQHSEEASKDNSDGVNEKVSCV

For experiment [13] the target is unchanged. As to the kind of experiment: 5-hydroxytryptamine receptor 2A (HTR2A) small molecule agonists, cell-based qHTS assay (AID 1963587). Note: nearly all actives have a fitted effect of over 30% in size. The method, boiled down:
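HTR2A-CHO cells, plated 18 h at 37 C/5% CO2, dye-loaded 1 h at 37 C; compounds in DMSO added by pin tool (agonist mode). Intracellular calcium flux read as kinetic fluorescence on FDSS over 2 min at 1 s intervals.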

Experiment [14] concerns the target Muscarinic acetylcholine receptor M1 (Homo sapiens) (UniProt P11229). As to the kind of experiment: Cholinergic receptor muscarinic 1 (CHRM1) small molecule antagonists, cell-based qHTS assay (AID 1963588). Note: nearly all actives have a fitted effect of over 40% in size. The method, boiled down: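 CHRM1-CHO calcium-flux assay, antagonist mode. Cells were seeded 18 h, dye-loaded 1 h at 37 C and given compound for 5 min at RT, then acetylcholine was added at 50nM. FDSS fluorescence was read 3 min; 15 concentrations, three runs.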

Experiment [15] has the same target. As to the kind of experiment: Cholinergic receptor muscarinic 1 (CHRM1) small molecule agonists, cell-based qHTS assay (AID 1963589). Note: nearly all actives have a fitted effect of over 35% in size. In outline: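 Stable CHRM1-CHO cells (human receptor) were incubated 18 h, dye-loaded for 1 h at 37 C and exposed to test compounds for agonist activity, with calcium-dependent fluorescence followed kinetically.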
The nature of experiment [16]: cAMP Responsive Elements (CRE) small molecule agonists, cell-based qHTS assay (AID 1963590). The method, boiled down:
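FRET-based beta-lactamase readout (LiveBLAzer B/G, 2 h RT) quantified CRE activation in HEK 293T CRE-bla cells after 3 h treatment with DMSO-dissolved compounds.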

Experiment [17] is described as follows: cAMP Responsive Elements (CRE) small molecule antagonists, cell-based qHTS assay (AID 1963591; active = well fitted inhibition curve with a large enough effect in the signal ratio in the repeat runs, not every such curve was filed as active; the % refers to the signal ratio). The method, boiled down:
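qHTS in CRE-bla HEK 293T cells: compound in DMSO, then 0.25 uM NKH477 (final), 3 h at 37 °C/5% CO2; beta-lactamase FRET read-out after 2 h substrate incubation.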

The target in experiment [18] is Beta-2 adrenergic receptor (Homo sapiens) (UniProt P07550). Nature of the experiment: Adrenergic beta2 receptor (ADRB2) small molecule antagonists, cell-based qHTS assay (AID 1963592). Note: series mostly up to about 92 µM; nearly all actives have a fitted effect of over 50% in size. The method, boiled down: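 Cells (CHO, stable ADRB2 overexpression) incubated 18-20hr at 37C; compounds added from DMSO; agonist mix (1nM isoproterenol, 100uM IBMX, 25uM Ro-20-1724) added; 0.5hr RT; d2-cAMP and anti-cAMP-cryptate added; 1hr RT; 665/615 nm read.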
Beta-2 adrenergic receptor (Homo sapiens), sequence (P07550 whole entry, looked up): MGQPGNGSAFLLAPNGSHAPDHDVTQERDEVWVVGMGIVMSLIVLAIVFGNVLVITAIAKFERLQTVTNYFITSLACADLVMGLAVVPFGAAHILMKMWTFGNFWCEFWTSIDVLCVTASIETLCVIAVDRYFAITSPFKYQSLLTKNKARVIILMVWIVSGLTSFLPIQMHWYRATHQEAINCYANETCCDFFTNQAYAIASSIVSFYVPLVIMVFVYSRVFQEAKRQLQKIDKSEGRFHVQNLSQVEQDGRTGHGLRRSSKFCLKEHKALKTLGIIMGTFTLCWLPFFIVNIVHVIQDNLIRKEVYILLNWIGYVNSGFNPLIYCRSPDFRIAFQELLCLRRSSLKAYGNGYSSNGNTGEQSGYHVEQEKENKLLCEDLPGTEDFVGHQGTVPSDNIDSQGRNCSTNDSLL

Experiment [19] concerns the target D(2) dopamine receptor (Homo sapiens) (UniProt P14416). Nature of the experiment: Dopamine D2 receptor (DRD2) small molecule agonists, cell-based qHTS assay (AID 1963594). Note: nearly all actives have a fitted effect of over 35% in size. The method, boiled down: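 HEK293 cells stably expressing DRD2 were cultured 24 h at 37 C, then given Ro20-1724 (0.1 mM final) and compounds for 10 min at room temperature. NKH477 (200nM) was then added for 30 min. cAMP was read by HTRF.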

The target is the same in experiment [20]. Nature of the experiment: Dopamine D2 receptor (DRD2) small molecule antagonists, cell-based qHTS assay (AID 1963595; active = well fitted inhibition curve with a large enough effect in the signal ratio in the repeat runs, with a control signal flat; the % refers to the signal ratio). The method, boiled down: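 HTRF cAMP read-out at 665 and 620 nm emission (340 nm excitation). Antagonist mode: compounds were tested against 12 nM quinpirole in DRD2-HEK293 cells, with 200 nM NKH477 raising cAMP and 0.1 mM Ro20-1724 blocking its breakdown.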

D(2) dopamine receptor (Homo sapiens), sequence (P14416 whole entry, looked up): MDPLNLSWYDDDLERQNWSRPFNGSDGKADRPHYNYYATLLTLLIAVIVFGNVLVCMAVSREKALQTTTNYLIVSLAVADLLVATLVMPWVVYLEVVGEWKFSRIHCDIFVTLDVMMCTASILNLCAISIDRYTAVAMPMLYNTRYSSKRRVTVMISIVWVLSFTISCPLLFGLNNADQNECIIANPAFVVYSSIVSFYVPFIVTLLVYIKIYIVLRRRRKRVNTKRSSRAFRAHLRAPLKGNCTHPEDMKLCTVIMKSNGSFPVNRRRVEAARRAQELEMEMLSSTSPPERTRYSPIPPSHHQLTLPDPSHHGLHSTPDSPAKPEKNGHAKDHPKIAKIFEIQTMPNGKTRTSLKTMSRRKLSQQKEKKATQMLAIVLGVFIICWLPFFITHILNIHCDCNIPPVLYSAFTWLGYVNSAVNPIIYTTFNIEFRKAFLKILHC
Muscarinic acetylcholine receptor M1 (Homo sapiens), sequence (P11229 whole entry, looked up): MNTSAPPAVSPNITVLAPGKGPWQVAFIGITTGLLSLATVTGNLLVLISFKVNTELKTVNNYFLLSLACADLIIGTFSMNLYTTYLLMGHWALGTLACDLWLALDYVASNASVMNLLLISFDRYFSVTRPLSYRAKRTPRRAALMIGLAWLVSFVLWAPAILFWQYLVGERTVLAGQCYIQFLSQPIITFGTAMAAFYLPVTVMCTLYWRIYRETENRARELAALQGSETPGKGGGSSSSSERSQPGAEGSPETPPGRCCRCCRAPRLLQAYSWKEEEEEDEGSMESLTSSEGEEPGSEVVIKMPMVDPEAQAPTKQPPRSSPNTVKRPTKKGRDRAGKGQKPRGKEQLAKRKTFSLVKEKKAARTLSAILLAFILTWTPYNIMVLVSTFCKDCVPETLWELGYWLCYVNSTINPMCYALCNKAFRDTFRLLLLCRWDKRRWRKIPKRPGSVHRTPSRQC
Gonadotropin-releasing hormone receptor (Homo sapiens), sequence (P30968 whole entry, looked up): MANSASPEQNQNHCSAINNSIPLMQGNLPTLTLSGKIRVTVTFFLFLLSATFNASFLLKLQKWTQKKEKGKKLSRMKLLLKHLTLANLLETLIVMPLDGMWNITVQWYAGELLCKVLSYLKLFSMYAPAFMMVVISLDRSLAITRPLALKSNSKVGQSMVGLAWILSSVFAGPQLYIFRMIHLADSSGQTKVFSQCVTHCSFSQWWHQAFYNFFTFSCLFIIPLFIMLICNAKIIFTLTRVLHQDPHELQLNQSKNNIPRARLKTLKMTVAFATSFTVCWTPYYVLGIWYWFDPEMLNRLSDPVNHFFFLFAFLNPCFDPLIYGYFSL

On to `Cc1ccc([N+](=O)[O-])c(C)c1`, for which the Potency in [1] is 2.43 µM (active) and inactive; in experiment [2], 1.93 µM (active) and inactive; in experiment [9] it was 18.2 µM (active) and inactive. Moreover, the Potency result in experiment [3], in experiment [4], in [5], in experiment [6], in experiment [7] and in experiment [8] was “inactive” in each case. Also, the Potency result in [10], in [11], in [12], in [13], in experiment [14] and in experiment [15] was “inactive” each time. The Potency result in experiment [16], in experiment [17] and in [18] was “inactive” each time.

As to `NC(=O)/N=N/C(N)=O`, the Potency result in [1], in [2], in experiment [3], in [4], in [5] and in experiment [6] was “inactive” in each case. Also, the Potency entry in [7], in [8], in experiment [9], in experiment [10], in experiment [11] and in experiment [12] was “inactive” in each case. The Potency result in experiment [13], in experiment [14], in [15], in [16], in [17] and in experiment [18] was “inactive” throughout. The Potency result in experiment [19] is “inactive”.

In the case of `CCCCCC1C(=O)CCC1CC(=O)OC` (configuration not stated), the Potency entry in experiment [1], in experiment [2], in experiment [3], in experiment [4], in experiment [5] and in experiment [6] was “inactive” throughout. For the same compound, the Potency result in experiment [7], in experiment [8], in experiment [9], in experiment [10], in experiment [11] and in experiment [12] was “inactive” throughout. The Potency entry in experiment [13], in experiment [14], in experiment [15], in experiment [16], in experiment [17] and in [18] was “inactive” each time. For the same compound, the Potency entry in experiment [19] and in experiment [20] was “inactive” each time.

Consider `CCCCOCCOC(=O)c1ccccc1C(=O)OCCOCCCC`, for which the Potency is 47.5 µM (active) and inactive in experiment [1]; 23.8 µM (active) and 68.6 µM (active) in [2]. The Potency entry in [3], in [4], in [5], in experiment [6], in experiment [7] and in [8] was “inactive” each time. Further, the Potency result in experiment [9], in [10], in experiment [11], in experiment [12], in experiment [13] and in experiment [14] was “inactive” throughout. The Potency entry in [15], in experiment [16], in experiment [17], in experiment [18], in [19] and in [20] was “inactive” throughout.

With `CC(=O)OC(C)(C)C1CC=C(C)CC1` (configuration not stated), the Potency entry in experiment [1], in [2], in [3], in experiment [4], in experiment [5] and in [6] was “inactive” in each case. Further, the Potency entry in experiment [7], in experiment [8], in experiment [9], in experiment [10], in experiment [11] and in experiment [12] was “inactive” throughout. For the same compound, the Potency entry in [13], in experiment [14], in experiment [15], in experiment [16], in experiment [17] and in experiment [18] was “inactive” throughout. Moreover, the Potency entry in [19] and in experiment [20] was “inactive” in each case.

`O=C1CCCCCCCCCCCN1`: the Potency result in experiment [1], in experiment [2], in [3], in [4], in experiment [5] and in experiment [6] was “inactive” throughout. Further, the Potency entry in experiment [7], in experiment [8], in experiment [9], in [10], in [11] and in [12] was “inactive” in each case. The Potency entry in experiment [13], in experiment [14], in experiment [15], in experiment [16], in experiment [17] and in experiment [18] was “inactive” each time. In addition, the Potency result in experiment [19] and in experiment [20] was “inactive” each time.

Regarding `CCOc1ccc(NC(=O)CC(C)O)cc1` (configuration not stated), the Potency result in experiment [1], in experiment [2], in [3], in experiment [4], in experiment [5] and in experiment [6] was “inactive” each time. The Potency entry in [7], in experiment [8], in [9], in experiment [10], in experiment [11] and in experiment [12] was “inactive” throughout. Also, the Potency result in experiment [13], in [14], in experiment [15], in [16], in experiment [17] and in experiment [18] was “inactive” throughout. Moreover, the Potency result in experiment [19] and in experiment [20] was “inactive” in each case.
